Reference: PubChem BioAssay (Tox21)
Inconclusive results are not listed. The source made the active and inactive calls. Unless noted, calls follow the shape of the full dose curve.

Experiments:
[1] = Nuclear factor erythroid 2-related factor 2/antioxidant responsive element (Nrf2/ARE) small molecule agonists: qHTS cell viability counter screen in human keratinocytes (AID 1919968; active = well fitted curve in the direction sought with a large enough effect in the repeat runs; an effect the other way counts as inactive or inconclusive; also: nearly all actives have a fitted effect of over 55% in size)
Summary of the method: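 KeratinoSens HaCaT cells, 1,500/well, preincubated 5 h, then exposed to compounds in DMSO for 23 h at 37 C/5% CO2. Viability read as CellTiter-Fluor fluorescence after 1 h, in the same wells as the ARE-luciferase read.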

[2] = Nuclear factor erythroid 2-related factor 2/antioxidant responsive element (Nrf2/ARE) small molecule agonists: luciferase reporter gene qHTS assay in human keratinocytes (AID 1919969); also: nearly all actives have a fitted effect of over 35% in size
[3] = target: Gonadotropin-releasing hormone receptor (Homo sapiens) (UniProt P30968); experiment: Human gonadotropin-releasing hormone receptor (GnRHR) small molecule agonists, calcium flux assay in GnRHR-HEK293 cells (AID 1920063); also: nearly all actives have a fitted effect of over 35% in size
Gonadotropin-releasing hormone receptor (Homo sapiens), sequence (P30968 whole entry, looked up): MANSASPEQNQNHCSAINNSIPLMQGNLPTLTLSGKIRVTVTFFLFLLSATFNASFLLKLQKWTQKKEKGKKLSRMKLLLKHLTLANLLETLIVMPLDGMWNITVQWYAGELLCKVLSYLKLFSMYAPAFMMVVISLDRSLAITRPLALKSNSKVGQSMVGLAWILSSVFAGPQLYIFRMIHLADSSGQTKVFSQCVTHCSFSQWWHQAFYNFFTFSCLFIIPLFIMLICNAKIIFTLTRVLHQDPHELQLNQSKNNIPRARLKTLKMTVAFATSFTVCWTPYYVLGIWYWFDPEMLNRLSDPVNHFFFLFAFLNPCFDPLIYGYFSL
Summary of the method: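 HEK293 cells stably expressing human GnRHR were dye-loaded for 1 h at 37 C. Compound was added in agonist mode and fluorescence (Ex/Em 480/540) recorded kinetically for 3 min. Fifteen concentrations, triplicates.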

[4] = target: KiSS-1 receptor (Homo sapiens) (UniProt Q969F8); experiment: Human kisspeptin (KISS1R) small molecule agonists, calcium flux assay in KISS1R-HEK293 cells (AID 1920064; active = well fitted curve in the direction sought with a large enough effect in the repeat runs; an effect the other way counts as inactive or inconclusive)
KiSS-1 receptor (Homo sapiens), sequence (Q969F8 whole entry, looked up): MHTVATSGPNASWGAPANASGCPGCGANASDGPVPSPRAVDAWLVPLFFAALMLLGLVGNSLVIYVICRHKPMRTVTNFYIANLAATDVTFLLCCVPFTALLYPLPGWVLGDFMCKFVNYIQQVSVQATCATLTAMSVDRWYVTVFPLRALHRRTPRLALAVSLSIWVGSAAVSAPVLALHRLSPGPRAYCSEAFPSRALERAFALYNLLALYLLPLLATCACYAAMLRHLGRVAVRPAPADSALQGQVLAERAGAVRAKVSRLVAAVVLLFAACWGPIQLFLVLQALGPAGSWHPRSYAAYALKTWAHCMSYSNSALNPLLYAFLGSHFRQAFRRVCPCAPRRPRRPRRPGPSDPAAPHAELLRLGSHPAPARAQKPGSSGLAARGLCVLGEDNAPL
Summary of the method: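 HEK293 cells stably expressing human KISS1R were loaded with calcium dye for 1 h at 37 C, then given compound; fluorescence (Ex/Em 480/540) was read kinetically for 3 min. Fifteen concentrations, triplicate.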

[5] = G protein-coupled receptor (GPCR) small molecule agonists, calcium flux assay: HEK293 wild type cell line counter screen (AID 1920065)
Summary of the method: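 Wild-type HEK293 cells plated 18 h, loaded with calcium dye 1 h at 37 C, then compounds added in agonist mode (ATP as positive control). Kinetic fluorescence Ex/Em 480/540 recorded 3 min at 1 sec intervals; 15 concentrations, triplicate.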

[6] = p53 small molecule agonists, cell-based qHTS assay with human liver microsomes (AID 1963577)
Summary of the method: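 Fluorescence of the beta-lactamase reporter in p53RE-bla cells, detected with LiveBLAzer substrate (2 h, room temperature, dark), served as the read-out after 16 h compound exposure at 37 C with human liver microsomes and NADPH, each 0.5 mg/mL final.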

[7] = p53 small molecule agonists, cell-based qHTS assay with rat liver microsomes (AID 1963578)
Summary of the method: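 Cells carrying a p53 response element–beta-lactamase reporter were plated and rested 5 h, then dosed with compound in DMSO plus rat liver microsomes and NADPH, each at 0.5 mg/mL final. After 16 h at 37 C, LiveBLAzer substrate was added for 2 h.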

[8] = p53 small molecule agonists, cell-based qHTS assay with human liver microsomes: qHTS cell viability counter screen (AID 1963579); also: nearly all actives have a fitted effect of over 45% in size
Summary of the method: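 Cytotoxicity counter screen: p53RE-bla, 4,000 cells/well; 5 h settle, 37 C/5% CO2; cpd + HLM 0.5 mg/mL + NADPH 0.5 mg/mL (final); 16 h, 37 C; CellTiter-Glo, 30 min RT, luminescence.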

[9] = p53 small molecule agonists, cell-based qHTS assay with rat liver microsomes: qHTS cell viability counter screen (AID 1963580); also: nearly all actives have a fitted effect of over 45% in size
Summary of the method: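 In HCT-116 cells carrying a p53 response element-bla reporter, compounds were metabolically activated in situ by rat liver microsomes with NADPH over 16 h. Cell ATP content then served as the cytotoxicity measure.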

[10] = p53 small molecule agonists, cell-based qHTS assay: qHTS cell viability counter screen (AID 1963581); also: nearly all actives have a fitted effect of over 45% in size; also: potency is read from the fitted curve at half-maximal effect
Summary of the method: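 p53RE-bla HCT-116 cells, compounds added 5 h after plating and incubated 16 h at 37 C. Cytotoxicity measured in the same wells as intracellular ATP by CellTiter-Glo luminescence after 30 min at room temperature.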

[11] = target: 5-hydroxytryptamine receptor 2A (Homo sapiens) (UniProt P28223); experiment: 5-hydroxytryptamine receptor 2A (HTR2A) small molecule antagonists, cell-based qHTS assay (AID 1963586); also: nearly all actives have a fitted effect of over 45% in size
5-hydroxytryptamine receptor 2A (Homo sapiens), sequence (P28223 whole entry, looked up): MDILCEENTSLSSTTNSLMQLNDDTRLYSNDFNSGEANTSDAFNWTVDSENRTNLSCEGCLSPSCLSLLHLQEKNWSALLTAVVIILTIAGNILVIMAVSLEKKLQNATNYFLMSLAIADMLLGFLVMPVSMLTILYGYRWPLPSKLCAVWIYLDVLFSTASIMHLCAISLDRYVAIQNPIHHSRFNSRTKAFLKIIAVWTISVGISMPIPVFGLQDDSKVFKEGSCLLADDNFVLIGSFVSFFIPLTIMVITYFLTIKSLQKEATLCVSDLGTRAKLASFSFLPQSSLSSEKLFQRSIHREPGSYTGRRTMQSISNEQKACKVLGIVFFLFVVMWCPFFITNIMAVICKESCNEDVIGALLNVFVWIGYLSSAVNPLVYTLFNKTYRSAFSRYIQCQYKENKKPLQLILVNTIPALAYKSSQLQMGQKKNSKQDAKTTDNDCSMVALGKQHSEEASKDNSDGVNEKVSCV
Summary of the method: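 Antagonist-mode intracellular calcium assay: DOI (4 nM) added after 5 min compound pre-incubation at room temperature to dye-loaded HTR2A-CHO cells. Fluorescence followed for 3 min, sampled every second.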

[12] = target: 5-hydroxytryptamine receptor 2A (Homo sapiens) (UniProt P28223); experiment: 5-hydroxytryptamine receptor 2A (HTR2A) small molecule agonists, cell-based qHTS assay (AID 1963587); also: nearly all actives have a fitted effect of over 30% in size
Summary of the method: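 HTR2A-CHO cells, plated 18 h at 37 C/5% CO2, dye-loaded 1 h at 37 C; compounds in DMSO added by pin tool (agonist mode). Intracellular calcium flux read as kinetic fluorescence on FDSS over 2 min at 1 s intervals.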

[13] = target: Muscarinic acetylcholine receptor M1 (Homo sapiens) (UniProt P11229); experiment: Cholinergic receptor muscarinic 1 (CHRM1) small molecule antagonists, cell-based qHTS assay (AID 1963588); also: nearly all actives have a fitted effect of over 40% in size
Muscarinic acetylcholine receptor M1 (Homo sapiens), sequence (P11229 whole entry, looked up): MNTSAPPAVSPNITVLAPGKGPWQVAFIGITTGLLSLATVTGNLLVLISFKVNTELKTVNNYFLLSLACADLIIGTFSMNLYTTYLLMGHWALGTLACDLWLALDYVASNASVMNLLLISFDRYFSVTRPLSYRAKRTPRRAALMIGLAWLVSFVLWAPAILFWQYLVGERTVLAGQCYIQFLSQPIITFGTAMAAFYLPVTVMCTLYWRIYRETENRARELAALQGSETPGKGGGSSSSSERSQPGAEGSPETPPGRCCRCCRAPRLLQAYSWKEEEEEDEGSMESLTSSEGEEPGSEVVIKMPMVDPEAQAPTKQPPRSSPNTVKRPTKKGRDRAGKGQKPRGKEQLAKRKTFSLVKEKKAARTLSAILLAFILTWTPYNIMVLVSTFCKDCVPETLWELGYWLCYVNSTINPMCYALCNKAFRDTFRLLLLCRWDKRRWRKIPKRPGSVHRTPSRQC
Summary of the method: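 CHRM1-CHO calcium-flux assay, antagonist mode. Cells were seeded 18 h, dye-loaded 1 h at 37 C and given compound for 5 min at RT, then acetylcholine was added at 50nM. FDSS fluorescence was read 3 min; 15 concentrations, three runs.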

[14] = target: Muscarinic acetylcholine receptor M1 (Homo sapiens) (UniProt P11229); experiment: Cholinergic receptor muscarinic 1 (CHRM1) small molecule agonists, cell-based qHTS assay (AID 1963589); also: nearly all actives have a fitted effect of over 35% in size
Summary of the method: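 CHO cells stably expressing human CHRM1 were loaded with calcium dye for 1 h at 37 C, then compound was added in agonist mode. Intracellular calcium fluorescence was followed kinetically at 1 s intervals. Fifteen concentrations were tested in three independent runs.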

[15] = cAMP Responsive Elements (CRE) small molecule agonists, cell-based qHTS assay (AID 1963590)
Summary of the method: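 CRE-bla HEK 293T cells, 2,000/well in DMEM with 10% dialyzed FBS and 25 mM HEPES, pre-incubated 18 h at 37 C, then exposed to compound 3 h at 37 C. Beta-lactamase reporter read with LiveBLAzer B/G FRET substrate after 2 h at room temperature.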

[16] = cAMP Responsive Elements (CRE) small molecule antagonists, cell-based qHTS assay (AID 1963591; active = well fitted inhibition curve with a large enough effect in the signal ratio in the repeat runs, not every such curve was filed as active; the % refers to the signal ratio)
Summary of the method: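 CRE-bla HEK293T cells plated 18 h, then given compound plus NKH477 at 0.25 uM final for 3 h at 37C. Beta-lactamase reporter read with LiveBLAzer B/G FRET substrate after 2 h at room temperature.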

[17] = target: Beta-2 adrenergic receptor (Homo sapiens) (UniProt P07550); experiment: Adrenergic beta2 receptor (ADRB2) small molecule antagonists, cell-based qHTS assay (AID 1963592); also: series mostly up to about 92 µM; nearly all actives have a fitted effect of over 50% in size
Beta-2 adrenergic receptor (Homo sapiens), sequence (P07550 whole entry, looked up): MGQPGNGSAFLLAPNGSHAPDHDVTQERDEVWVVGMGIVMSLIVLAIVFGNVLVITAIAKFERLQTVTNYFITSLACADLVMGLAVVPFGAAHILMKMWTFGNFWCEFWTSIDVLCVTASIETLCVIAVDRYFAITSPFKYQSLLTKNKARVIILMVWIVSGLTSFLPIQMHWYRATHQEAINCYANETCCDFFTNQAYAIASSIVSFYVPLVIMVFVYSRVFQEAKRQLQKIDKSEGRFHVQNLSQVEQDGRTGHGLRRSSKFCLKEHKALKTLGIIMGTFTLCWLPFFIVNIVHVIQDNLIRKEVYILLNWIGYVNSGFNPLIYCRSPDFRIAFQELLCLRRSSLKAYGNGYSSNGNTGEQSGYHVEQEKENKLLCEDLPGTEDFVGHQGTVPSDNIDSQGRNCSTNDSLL
Summary of the method: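 Cells (CHO, stable ADRB2 overexpression) incubated 18-20hr at 37C; compounds added from DMSO; agonist mix (1nM isoproterenol, 100uM IBMX, 25uM Ro-20-1724) added; 0.5hr RT; d2-cAMP and anti-cAMP-cryptate added; 1hr RT; 665/615 nm read.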

[18] = target: D(2) dopamine receptor (Homo sapiens) (UniProt P14416); experiment: Dopamine D2 receptor (DRD2) small molecule agonists, cell-based qHTS assay (AID 1963594); also: nearly all actives have a fitted effect of over 35% in size; also: potency is read from the fitted curve at half-maximal effect
D(2) dopamine receptor (Homo sapiens), sequence (P14416 whole entry, looked up): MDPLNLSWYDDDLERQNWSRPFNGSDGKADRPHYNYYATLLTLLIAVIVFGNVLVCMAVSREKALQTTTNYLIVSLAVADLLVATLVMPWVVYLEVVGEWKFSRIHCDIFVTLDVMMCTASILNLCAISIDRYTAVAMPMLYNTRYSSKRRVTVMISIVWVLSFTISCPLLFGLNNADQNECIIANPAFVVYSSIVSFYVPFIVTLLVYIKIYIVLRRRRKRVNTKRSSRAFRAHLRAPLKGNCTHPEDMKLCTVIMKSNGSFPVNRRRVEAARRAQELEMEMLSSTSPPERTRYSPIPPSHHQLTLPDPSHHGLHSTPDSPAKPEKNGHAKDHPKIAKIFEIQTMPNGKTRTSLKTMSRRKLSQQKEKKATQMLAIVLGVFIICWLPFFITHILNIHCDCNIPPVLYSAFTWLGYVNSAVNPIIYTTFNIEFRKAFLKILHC
Summary of the method: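 HEK293 cells stably expressing DRD2 were cultured 24 h at 37 C, then given Ro20-1724 (0.1 mM final) and compounds for 10 min at room temperature. NKH477 (200nM) was then added for 30 min. cAMP was read by HTRF.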

[19] = p53 small molecule agonists, cell-based qHTS assay (AID 1963582; active = well fitted activation curve with a large enough effect in the signal ratio in the repeat runs, not every such curve was filed as active; the % refers to the signal ratio)
Summary of the method: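 p53RE-bla reporter cells, compounds added in DMSO after 5 h plating, incubated 16 h at 37 C. Beta-lactamase read via 2 h room-temperature LiveBLAzer B/G FRET substrate, fluorescence intensity.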

[20] = target: D(2) dopamine receptor (Homo sapiens) (UniProt P14416); experiment: Dopamine D2 receptor (DRD2) small molecule antagonists, cell-based qHTS assay (AID 1963595; active = well fitted inhibition curve with a large enough effect in the signal ratio in the repeat runs, with a control signal flat; the % refers to the signal ratio)
Summary of the method: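 Stable D2 receptor HEK293 line, 24 h after seeding. Compound preincubated 10 min, then quinpirole (12 nM) with forskolin analogue NKH477 (200 nM), 30 min, room temperature. Detection by time-resolved FRET of cAMP.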
% is scaled to controls: 0 for no effect and ±100 for the full control effect.

Clc1c(Cl)c(Cl)c(Cl)c(Cl)c1Cl
inactive: activity change, negative = cytotoxicity [1] 1.8% [at 8.39 µM] | activity, positive = activation [2] 1.26% [at 8.39 µM] | activity change [3] -0.0134% [at 5.22 µM, active compounds read high] | activation [4] 2.59% [at 6.97 µM] | activation [5] 0.0562% [at 5.23 µM] | activation [6] -0.641% [at 5.99 µM] | activation [7] -0.077% [at 5.99 µM] | activity change, negative = cytotoxicity [8] -8.08% [at 5.99 µM] | activity change, negative = cytotoxicity [9] 3.81% [at 5.99 µM] | activity change, negative = cytotoxicity [10] 19.3% [at 5.99 µM] | activity, negative = inhibition [11] 3.79% [at 5.62 µM] | activation [12] -3.36% [at 7.02 µM] | activity, negative = inhibition [13] 4.33% [at 5.58 µM] | activation [14] 0.839% [at 6.97 µM] | activation [15] 0.371% [at 8.39 µM] | activity change, negative = inhibition [16] -9.17% [at 8.39 µM] | activity change, negative = inhibition [17] -5.22% [at 8.39 µM] | activation [18] -1.37% [at 8.39 µM]

CCOc1cccc(C2(N3CCN(c4ccccc4)CC3)CCC(C)CC2)c1 (centres undefined)
inactive: Potency [1] | Potency [2] | Potency [3] | Potency [4] | Potency [5] | Potency [6] | Potency [7] | Potency [8] | Potency [9] | Potency [10] | Potency [19] | Potency [11] | Potency [14] | Potency [15] | Potency [16] | Potency [17] | Potency [18] | Potency [20]

NC(=O)c1ccc(N)nc1
inactive: Potency [1] | Potency [2] | Potency [3] | Potency [4] | Potency [5] | Potency [6] | Potency [7] | Potency [8] | Potency [9] | Potency [11] | Potency [12] | Potency [13] | Potency [14] | Potency [16] | Potency [18]
active: Potency [10] 5.76 µM

CCC1(c2ccccc2)C(=O)NC(=O)NC1=O
inactive: Potency [1] | Potency [2] | Potency [3] | Potency [4] | Potency [5] | Potency [6] | Potency [7] | Potency [8] | Potency [9] | Potency [10] | Potency [19] | Potency [15] | Potency [17] | Potency [18] | Potency [20]

O=CNC(N1CCN(C(NC=O)C(Cl)(Cl)Cl)CC1)C(Cl)(Cl)Cl (centres undefined)
inactive: Potency [1] | Potency [2] | Potency [3] | Potency [4] | Potency [5] | Potency [6] | Potency [7] | Potency [8] | Potency [9] | Potency [10] | Potency [19] | Potency [12] | Potency [14] | Potency [17] | Potency [18] | Potency [20]

O=C(O)c1ccc2[nH]cc(CCCCN3CC=C(c4ccccc4)CC3)c2c1
inactive: Potency [1] | Potency [2] | Potency [3] | Potency [4] | Potency [5] | Potency [6] | Potency [7] | Potency [8] | Potency [9] | Potency [10] | Potency [19] | Potency [12] | Potency [13] | Potency [14] | Potency [17] | Potency [20]
active: Potency [18] 0.0084 µM

Cc1cccc(Cc2cnc[nH]2)c1C
inactive: Potency [1] | Potency [2] | Potency [3] | Potency [4] | Potency [5] | Potency [6] | Potency [7] | Potency [8] | Potency [9] | Potency [10] | Potency [11] | Potency [12] | Potency [13] | Potency [14] | Potency [15] | Potency [17] | Potency [18] | Potency [20]

CCc1cc(OC)c(C[C@H](C)N)cc1OC
inactive: Potency [1] | Potency [2] | Potency [3] | Potency [4] | Potency [5] | Potency [6] | Potency [7] | Potency [8] | Potency [9] | Potency [10] | Potency [19] | Potency [13] | Potency [14] | Potency [15] | Potency [16] | Potency [20]
